PubChem BioAssay (NCATS)
Results filed as inconclusive are left out. A call without a number means that no potency is given here. A number with no mark means an inactive call. The source made the active and inactive calls. Calls follow the shape of the dose curve; as a rule, active = well fitted curve in the direction sought with a large enough effect; inconclusive = small, poorly fitted or top-dose-only effect, or another doubt; inactive = no such curve, though single readings can be large; an effect the other way counts as inactive or inconclusive.

Experiments:
[1] = target: Rap guanine nucleotide exchange factor 3 (Homo sapiens) (UniProt O95398); assay: Confirmatory qHTS for antagonist of cAMP-regulated guanine nucleotide exchange factor 3 (EPAC1) (AID 1645880); also: nearly all actives have a fitted effect of over 55% in size; also: potency is read from the fitted curve at half-maximal effect
Method in brief: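 Nucleotide exchange uses 100 nM EPAC1, 250 nM RAP1B-BODIPY-GDP and 50 uM GDP, with compounds in a concentration-titration series. After 5 min at room temperature, fluorescence (480 nm ex/540 nm em) is read every 5 min for 30 min. Data are normalized to control ATA and DMSO.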

[2] = target: Rap guanine nucleotide exchange factor 3 (Homo sapiens) (UniProt O95398); assay: Confirmatory qHTS for agonist of cAMP-regulated guanine nucleotide exchange factor 3 (EPAC1) (AID 1645881); also: nearly all actives have a fitted effect of over 75% in size; also: potency is read from the fitted curve at half-maximal effect;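 as to activation: EPAC1 catalysed release of BODIPY-GDP from Rap1B seen as fluorescence loss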
[3] = target: Rap guanine nucleotide exchange factor 4 (Homo sapiens) (UniProt Q8WZA2); assay: Confirmatory qHTS for agonist of cAMP-regulated guanine nucleotide exchange factor 4 (EPAC2) (AID 1645884);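 also: nucleotide exchange releases bodipy-GDP from Rap1 and this lowers its fluorescence; nearly all actives have a fitted effect of over 65% in size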; also: potency is read from the fitted curve at half-maximal effect
[4] = target: Rap guanine nucleotide exchange factor 4 (Homo sapiens) (UniProt Q8WZA2); assay: Confirmatory qHTS for antagonist of cAMP-regulated guanine nucleotide exchange factor 4 (EPAC2) (AID 1645885); also: nearly all actives have a fitted effect of over 25% in size
[5] = target: Rap guanine nucleotide exchange factor 3 (Homo sapiens) (UniProt O95398); assay: Counterscreen qHTS for antagonist of cAMP-regulated guanine nucleotide exchange factor 3 (EPAC1) (AID 1645888);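 also: fluorescence loss as bound BODIPY-GDP is released from Rap1B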
Method in brief: (§1)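 Rap1B–BODIPY-GDP (250 nM) with 50 uM GDP; compounds pin-transferred to 9.74 nM–152 uM final (activator) or from 7.32 nM upwards (inhibitor). Fluorescence Ex/Em 480/540 nm read at 5 and 30 min, then after adding cAMP or buffer, at room temperature.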

[6] = target: Rap guanine nucleotide exchange factor 3 (Homo sapiens) (UniProt O95398); assay: Counterscreen qHTS for agonist of cAMP-regulated guanine nucleotide exchange factor 3 (EPAC1) (AID 1645889); also: nearly all actives have a fitted effect of over 40% in size; also: potency is read from the fitted curve at half-maximal effect
Method in brief: as §1

Sequence of Rap guanine nucleotide exchange factor 4 (Homo sapiens) (Q8WZA2 whole entry, looked up): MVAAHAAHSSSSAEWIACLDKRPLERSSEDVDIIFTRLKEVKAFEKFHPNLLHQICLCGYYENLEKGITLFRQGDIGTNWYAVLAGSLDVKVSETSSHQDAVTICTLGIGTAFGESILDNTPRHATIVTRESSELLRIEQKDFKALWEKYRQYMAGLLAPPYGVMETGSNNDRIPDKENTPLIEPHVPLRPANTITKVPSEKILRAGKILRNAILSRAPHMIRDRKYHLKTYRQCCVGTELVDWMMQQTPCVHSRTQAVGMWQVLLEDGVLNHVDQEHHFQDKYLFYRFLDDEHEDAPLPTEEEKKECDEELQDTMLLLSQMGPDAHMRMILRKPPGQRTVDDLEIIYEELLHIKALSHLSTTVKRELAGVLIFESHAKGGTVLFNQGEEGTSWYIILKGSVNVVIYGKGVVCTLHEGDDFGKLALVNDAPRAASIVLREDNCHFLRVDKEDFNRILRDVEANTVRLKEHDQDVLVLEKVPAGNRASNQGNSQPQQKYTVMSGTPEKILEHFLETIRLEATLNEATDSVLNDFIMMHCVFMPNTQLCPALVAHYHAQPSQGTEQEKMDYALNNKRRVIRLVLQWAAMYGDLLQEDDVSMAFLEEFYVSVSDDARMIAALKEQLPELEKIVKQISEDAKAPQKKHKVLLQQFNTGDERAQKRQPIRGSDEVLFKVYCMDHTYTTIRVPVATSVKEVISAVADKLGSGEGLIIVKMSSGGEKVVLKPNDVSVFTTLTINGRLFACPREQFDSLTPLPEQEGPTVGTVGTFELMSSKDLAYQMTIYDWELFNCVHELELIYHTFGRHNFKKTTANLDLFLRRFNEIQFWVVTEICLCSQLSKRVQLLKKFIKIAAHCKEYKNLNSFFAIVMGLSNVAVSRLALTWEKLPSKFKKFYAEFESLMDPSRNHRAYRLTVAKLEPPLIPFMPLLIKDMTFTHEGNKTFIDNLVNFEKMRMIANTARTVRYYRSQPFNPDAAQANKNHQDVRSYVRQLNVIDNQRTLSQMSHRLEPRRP
Sequence of Rap guanine nucleotide exchange factor 3 (Homo sapiens) (O95398 whole entry, looked up): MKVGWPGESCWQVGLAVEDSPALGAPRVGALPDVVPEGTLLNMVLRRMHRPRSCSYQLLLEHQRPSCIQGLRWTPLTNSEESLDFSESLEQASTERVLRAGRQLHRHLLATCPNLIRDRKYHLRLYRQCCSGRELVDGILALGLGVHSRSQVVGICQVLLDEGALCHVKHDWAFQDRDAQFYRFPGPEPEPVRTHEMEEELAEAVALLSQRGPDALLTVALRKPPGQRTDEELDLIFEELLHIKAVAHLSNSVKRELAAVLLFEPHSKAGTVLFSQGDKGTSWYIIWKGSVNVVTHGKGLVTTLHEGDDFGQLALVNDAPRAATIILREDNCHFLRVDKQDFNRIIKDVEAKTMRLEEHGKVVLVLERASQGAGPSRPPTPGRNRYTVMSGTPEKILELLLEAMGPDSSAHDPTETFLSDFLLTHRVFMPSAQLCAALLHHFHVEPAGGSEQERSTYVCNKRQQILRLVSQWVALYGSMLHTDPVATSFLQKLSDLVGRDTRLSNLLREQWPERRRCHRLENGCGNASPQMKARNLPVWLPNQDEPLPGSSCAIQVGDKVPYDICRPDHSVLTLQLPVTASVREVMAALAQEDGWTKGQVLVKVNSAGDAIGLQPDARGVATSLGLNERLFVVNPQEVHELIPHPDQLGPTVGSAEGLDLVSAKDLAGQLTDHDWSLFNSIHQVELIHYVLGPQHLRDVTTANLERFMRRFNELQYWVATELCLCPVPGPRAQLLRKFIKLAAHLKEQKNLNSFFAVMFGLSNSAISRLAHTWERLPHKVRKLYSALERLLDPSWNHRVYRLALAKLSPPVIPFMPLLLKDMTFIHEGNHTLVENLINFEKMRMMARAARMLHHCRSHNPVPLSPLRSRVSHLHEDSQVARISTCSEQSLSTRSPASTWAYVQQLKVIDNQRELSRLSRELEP

Row | Compound | Potency [1] | Potency [2] | activation [3] | Potency [4] | activity change, negative = inhibition [5] | activation [6] | Potency [3] | Potency [5] | Potency [6]
1 | C/C(=C\C(=O)c1ccccc1)Nc1ccc(O)cc1 | inactive | inactive | 3.61% [at 17.1 µM, percent relative to cAMP agonist control] | inactive | -14.8% [at 30.8 µM] | 29.9% [at 30.8 µM] |  |  | 
2 | CC(C(=O)Nc1ccccc1-c1ccccc1)N1CCN(C(=O)c2ccccc2)CC1 (stereo unspecified) | inactive | inactive | 12.7% [at 17.1 µM, percent relative to cAMP agonist control] | inactive | 16.7% [at 30.8 µM] | 29% [at 30.8 µM] |  |  | 
3 | Cc1ccc(S(=O)(=O)/N=C2/NC(=O)/C(=C\c3cc(Br)cc(Br)c3O)S2)cc1 | 16.9 µM (active) | inactive |  | inactive |  |  | inactive | inactive | inactive
4 | CN(Cc1ccccc1N1CCCC1)C(=O)c1cc2ccccc2o1 | inactive | inactive | 4.19% [at 17.1 µM, percent relative to cAMP agonist control] | inactive |  | 17.8% [at 30.8 µM] |  |  | 
5 | CCOC(=O)c1sc(NC(=O)c2ccncc2)nc1C | inactive | inactive |  | inactive |  |  | inactive | inactive | inactive
6 | COc1ccc(N(C)C(=O)c2oc(=O)c3ccccc3c2-c2ccc(C)cc2)c(OC)c1 | inactive | inactive |  | inactive |  |  | inactive | inactive | inactive
7 | Cc1cc2nc3c(=O)n(CCc4ccccc4)c(=O)[nH]c3nc2cc1N | 12.6 µM (active) | inactive | 3.45% [at 17.1 µM, percent relative to cAMP agonist control] | inactive | -6.16% [at 30.8 µM] | 15.2% [at 30.8 µM] |  |  | 
8 | Nc1ccc(-c2c3ccc(=O)cc-3oc3cc(O)ccc23)c(C(=O)O)c1 | inactive | 100 µM (active) |  | inactive |  |  | 100 µM (active) |  | 31.6 µM (active)
9 | COc1ccc(CCNC(=O)c2c(C)nn(-c3ccc(F)cc3)c2-n2cccc2)cc1OC | inactive | inactive |  | inactive |  |  | inactive |  | inactive
10 | Cc1ccc(-n2nc3c(=O)n(CCCC(=O)NCc4ccccc4F)nc(C)c3c2C)cc1 | inactive | inactive |  | inactive |  |  | inactive |  | inactive
11 | CC1=NOC(=O)/C1=C\c1ccc(-c2ccc(Cl)cc2Cl)o1 | 15.8 µM (active) | inactive | -0.185% [at 17.1 µM, percent relative to cAMP agonist control] | inactive |  | 15.1% [at 30.8 µM] |  |  | 
